Results reported in PubChem BioAssay.
Results filed as inconclusive are left out. Activity calls are given as the source filed them. No cut-off is given here; in the data, nearly all actives have AC50 up to about 23 µM.

Assay: viability loss in pontine glioma line – cell-based, SU-DIPG-XIII, MIPE5.0, CellTiter-Glo, qHTS, dose response (AID 1347064);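 for AC50: cells exposed to compound for 48 hours before the viability read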
Settings: CellTiter-Glo ATP luminescence

Structure (SMILES) | outcome | AC50
CCC(=O)NCC[C@@H]1CCc2ccc3c(c21)CCO3 | inactive | 
C=C1CC[C@@H]2[C@](C)(CO)[C@H](O)CC[C@@]2(C)[C@@H]1C/C=C1/C(=O)OC[C@H]1O |  | 20.9 µM (active)
CC(C)(S)[C@@H](N)C(=O)O | inactive | 
CC[C@@]1(O)C[C@H](O[C@H]2C[C@H](N(C)C)[C@H](O[C@H]3C[C@H](O)[C@H](O[C@H]4CCC(=O)[C@H](C)O4)[C@H](C)O3)[C@H](C)O2)c2c(cc3c(c2O)C(=O)c2c(O)cccc2C3=O)[C@H]1C(=O)OC |  | 16.6 µM (active)
C[C@H]1O[C@@H](O[C@H]2[C@@H](O)C[C@H](O[C@H]3[C@@H](O)C[C@H](O[C@H]4CC[C@@]5(C)[C@H](CC[C@@H]6[C@@H]5C[C@@H](O)[C@]5(C)[C@@H](C7=CC(=O)OC7)CC[C@]65O)C4)O[C@@H]3C)O[C@@H]2C)C[C@H](O)[C@@H]1O |  | 0.132 µM (active)
CCC[C@@H]1C[C@@H](C(=O)N[C@@H]([C@H]2O[C@H](SC)[C@H](O)[C@@H](O)[C@H]2O)[C@H](C)Cl)N(C)C1 | inactive | 
CC(C)(O)CC[C@@H](O)[C@](C)(O)[C@H]1CC[C@@]2(O)C3=CC(=O)[C@@H]4C[C@@H](O)[C@@H](O)C[C@]4(C)[C@H]3CC[C@]12C | inactive | 
COc1cc([C@@H]2c3cc4c(cc3[C@H](O)[C@H]3COC(=O)[C@@H]23)OCO4)cc(OC)c1OC |  | 2.63 µM (active)
Nc1ccn([C@@H]2O[C@H](CO)[C@@H](O)[C@H]2O)c(=O)n1 | inactive | 
COc1ccc([C@@H]2CC(=O)c3c(O)cc(O[C@@H]4O[C@H](CO[C@@H]5O[C@@H](C)[C@H](O)[C@@H](O)[C@H]5O)[C@@H](O)[C@H](O)[C@H]4O)cc3O2)cc1O | inactive | 
COc1ccc(-c2cc(=O)c3c(O)cc(O[C@@H]4O[C@H](CO[C@@H]5O[C@@H](C)[C@H](O)[C@@H](O)[C@H]5O)[C@@H](O)[C@H](O)[C@H]4O)cc3o2)cc1O | inactive | 
C[C@H](CCC(=O)O)[C@H]1CC[C@H]2[C@@H]3[C@H](O)C[C@@H]4C[C@H](O)CC[C@]4(C)[C@H]3CC[C@]12C | inactive | 
